# From PubChem
# Tau fibril ThT: qHTS for Inhibitors of Tau Fibril Formation, Thioflavin T Binding; Microtubule-associated protein tau (Homo sapiens), P10636; recombinant tau K18 P301L, heparin-induced fibrillization, ThT fluorescence; Potency, µM (series often up to 57.4 µM), for inactives: at the highest dose activity, negative = inhibition, actives largely listed as inhibitors; hit rate 2.1% among 270,000; AID 1460, 2008; further: potency means the concentration at half of the fitted maximal effect; nearly all actives have a fitted effect of over 55% in size
# Target sequence (P10636 561-689 P618L limits assumed): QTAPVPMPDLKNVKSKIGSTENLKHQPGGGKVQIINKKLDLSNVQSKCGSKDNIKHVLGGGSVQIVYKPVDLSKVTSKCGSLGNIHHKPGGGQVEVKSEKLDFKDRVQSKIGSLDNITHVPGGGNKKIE
#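 Using a mix of unlabeled (15 uM) and Alexa 594-labeled (0.24 uM) tau K18 P301L, heparin-triggered fibrillization over 6 hr at 37 C was scored by ThT fluorescence.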
# Coupling enz: qHTS Assay for Inhibitors of Fructose-1,6-bisphosphate Aldolase from Giardia Lamblia: Coupling assay counterscreen; coupling enzyme system counterscreen, AmpLite Red fluorescence; activity change, negative = inhibition, % at 58.2 µM, hits read low; AID 2472, 2010; hit rate 0.67% among 290,000; in the data active means activity change below about -30%
#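 Coupling enzymes only (glyceraldehyde-3-phosphate) + compound, at 57.5 uM final, 10 min RT; add substrate/coupling/AmpLite Red mix, 20 min RT; fluorescence ex 525/em 598 nm. Actives flag coupling-system interference.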
# Tau FP inhib: qHTS for Inhibitors of Tau Fibril Formation, Fluorescence Polarization. K18 P301L tau heparin fibrillization, Alexa594 FP, 6 h. hit rate 0.39% among 280,000. Microtubule-associated protein tau (Homo sapiens), P10636. Potency, µM (highest dose often 57.7 µM), inactives show at the top dose activity, negative = inhibition, usual class: inhibitors. AID 1468, 2008; further: potency means the concentration at half of the fitted maximal effect; nearly all actives have a fitted effect of over 55% in size
#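 Steps: dispense K18 P301L tau (15 uM plus 0.24 uM Alexa 594 tracer, final) in pH 7 sodium acetate; add compound; add heparin (20 uM final); incubate 6 hr, 37 C; add ThT (30 uM final); after 1 hr ambient, read FP.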
# Tau fluor cs: Counterscreen qHTS for Inhibitors of Tau Fibril Formation, Fluorescence Polarization | hit rate 0.93% among 280,000 | AID 1463, 2008 | Potency, µM (top dose mostly 57.7 µM), for inactives: at the highest dose activity change, negative = decrease | tau K18 P301L (four-repeat tau fragment) Alexa594 fluorescence, heparin fibrillization; further: potency means the concentration at half of the fitted maximal effect; nearly all actives have a fitted effect of over 55% in size
#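 Human K18 P301L tau (15 uM unlabeled plus 0.24 uM Alexa 594-labeled, final) in 100 mM sodium acetate pH 7 was mixed with compound and 20 uM heparin and incubated 6 hr at 37 C.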
# USP1-UAF1 inh: Inhibitors of USP1/UAF1: Primary Screen | Ubiquitin carboxyl-terminal hydrolase 1 (Homo sapiens), O94782 | recombinant USP1/UAF1, Ub-Rhodamine cleavage fluorescence | AID 743255, 2014 | Potency, µM (highest dose often 57.1 µM), inactives show top-dose activity change, negative = inhibition, hits mostly inhibitors | hit rate 0.23% among 390,000; further: potency means the concentration at half of the fitted maximal effect; nearly all actives have a fitted effect of over 60% in size
#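 In this screen, compounds sit with the deubiquitinase complex (1nM) for 15 min at room temperature before Ub-Rho is added at 150nM final. Fluorescence rise is then followed for 6 reads every 60 seconds.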
# An asterisk follows results filed as active; ? = inconclusive; · = not tested or not shown; [ ] = dose if it differs, or a comment. Shown are actives, neighbours in structure and some others; about 2.3% of the full set was active somewhere. Unless noted, the call rests on the fitted dose curve; in most records, active means well fitted curve in the direction sought with a large enough effect; inconclusive means small, poorly fitted or top-dose-only effect, or another doubt; inactive means no such curve, though single readings can be large; an effect the other way counts as inactive or inconclusive. On the % scale 0 is the no-effect control and ±100 the full control effect.
SMILES,Tau fibril ThT,Coupling enz,Tau FP inhib,Tau fluor cs,USP1-UAF1 inh
C/C(=N\NC(=O)c1cc(-c2cccnc2)nc2ccccc12)c1ccc(O)cc1O,7.9µM*,0,20%,?,0%
COc1ccccc1-n1c(=O)n(C)c2c(C(N)=O)nc(-c3cc(OC)c(OC)c(OC)c3)nc21,-4%,·,-3%,-4%,-10%
Cc1cc(=O)n2[nH]c(=O)c(N=Nc3ccccc3)c2[nH]1,14µM*,5,7%,-13%,-18%
Cc1ccc(NCC(=O)N/N=C/c2cccc(Oc3ccccc3)c2)cc1,?,-2,15%,10µM*[quencher],-12%
[O-][n+]1c2c(c3c4non(O)c4ccc31)CCCC2,14µM*,0,10%,?,?
CCCOc1ccc(-c2nonc2NC(=O)c2oc3ccc(Cl)cc3c2C)cc1OCCC,10%,·,-11%,-8%,-14%
Cc1ccc(C(C(=O)NCc2ccco2)N(Cc2ccco2)C(=O)CNC(=O)c2ccco2)cc1 (centres undefined),7.1µM*,2,?,-20%,-8%
CCN(CC)c1ccc(NC(=O)c2sc3nc4c(cc3c2N)CN(C)CC4)cc1,1.3µM*,·,?,?,-5%
CC(=O)OCC1OC(C#Cc2ccccc2)C=CC1OC(C)=O (centres undefined),?,-1,?,-10%[11.6 µM],·
N#Cc1c(N(CCO)CCO)nc(N)c2c(N)nc3c(c12)CC(=O)N3CC1CCCO1 (centres undefined),?,-38*,-15%,-15%,-26%
Cc1ccc(Cn2c(=O)n(Cc3ccc(Cl)cc3)c(=O)c3cccnc32)cc1,-8%,·,-12%,-21%,-12%
COc1ccc(-n2nc([N+](=O)[O-])c(=NCCC3=CCCCC3)n2O)cc1,7.9µM*,0,15%,?,-29%
COc1ccc(NC(=O)c2ccc(-c3ccccc3C(F)(F)F)o2)cc1,25µM*,0,-12%,25µM*[quencher],-19%
CCCn1c(N)c(C(=O)CSc2ncnc3sccc23)c(=O)n(C)c1=O,·,·,·,·,-16%
N=C1c2ccccc2CN1c1ccc(N2CCOCC2)c(S(=O)(=O)Nc2ccc(Cl)cc2)c1,32µM*,1,?,-26%,·
CN1CCN(c2cc(N3CCN(C(=O)c4ccco4)CC3)c3c4c(onc24)-c2ccccc2C3=O)CC1,·,-23,·,·,?
Cc1ccc2cc(CCNS(=O)(=O)c3ccc(Cl)cc3)c(=O)[nH]c2c1C,·,2,·,·,-12%
Cc1ccccc1OC(=O)CSc1nnc(-c2ccc(F)cc2)o1,3%,·,-8%,0%,-8%
Nc1ccc2oc3ccc(N)cc3c(=O)c2c1,14µM*,-19,4%,-20%,?
Cc1noc(/C=C/N(C)C)c1S(=O)(=O)N1CCC(C(=O)NC(C)(C)C)CC1,·,·,·,·,-18%
COCCN=c1scc(-c2cc(OC)c(OC)c(OC)c2)n1/N=C/c1c(C)[nH]c2ccccc12,?,-3,6%,7.9µM*[quencher],-13%
O=C(O)c1ccccc1NCc1ccco1,1%,-2,0%,9%,-16%
CCOC(=O)c1ccc(N/N=C/c2cc(Br)cc([N+](=O)[O-])c2O)cc1,0.45µM*,4,-6%,0.71µM*[quencher],-12%
C/C(=N/N=C/c1ccc(N(C)C)cc1)c1ccccc1,8.9µM*,-2,2%,?,-17%
C[C@@H]1CN([C@H](C)CO)C(=O)c2cc(Br)cnc2O[C@H]1CN(C)C(=O)Nc1ccc2c(c1)OCO2,·,·,·,·,-17%
SMILES,Tau fibril ThT,Coupling enz,Tau FP inhib,Tau fluor cs,USP1-UAF1 inh
CCOc1ccc(Nc2nc3c(S(=O)(=O)c4ccc(C(C)C)cc4)nnn3c3ccsc23)cc1,8%,·,-9%,?,?
COc1ccc(C(NC(=O)CN2C(=O)NC3(CCc4ccccc43)C2=O)c2ccc(OC)cc2)cc1 (centres undefined),·,·,·,·,-22%
Cc1cc(N2CCCC2)ccc1/C=C1/C(=O)N(C)C(=S)N1C,?,0,?,-11%,?
Cc1[nH]c(=S)c(C#N)c2c1CCCC2,-15%,3,-16%,-16%,-13%
CC(=O)Nc1ccc(Nc2nc(C)c([N+](=O)[O-])c(N(C)c3ccccc3)n2)cc1,16µM*,0,?,18µM*[quencher],5%
CC1=C(c2ccc(Cl)cc2)S(=O)(=O)N=C1N1CCN(c2cccc(C(F)(F)F)c2)CC1,-13%,·,5%,-20%,-25%
CC1=CC(=Nc2c(C)n(C)n(-c3ccccc3)c2=O)C=CC1=O,3.2µM*,-46*,10µM*,?,·
Cc1ccc(C)c(N2CCN(C(=O)C3CCN(c4nc5ccc(C)cc5[nH]4)CC3)CC2)c1,?,·,4%,?,-3%
CCOc1cc(N2CCOCC2)c(OCC)cc1NC(=O)CSc1ncccn1,-6%,4,4%,-9%,-10%
CCN(CC)S(=O)(=O)c1cccc(-c2cn3cc(C)ccc3n2)c1,-9%,-26,-6%,-20%,-27%
Cc1ccc(N/N=C2\CC(=O)c3ccccc32)cc1Cl,7.1µM*,-18,?,?,·
N#Cc1cccc(-n2nnnc2-c2ccc3c(c2)OCO3)c1,-6%,1,1%,-5%,2%
Cc1cccc(N/N=C/c2ccc(O)c(O)c2O)c1,10µM*,-69*,16µM*,?,-26%
O=C(Cn1cc(SCc2ccc(Br)cc2)c2ccccc21)N1CCCCC1,?,·,?,?,-5%
CCOc1ccccc1/C=C/c1onc(C)c1S(=O)(=O)N1CCC(C(=O)NC(C)(C)C)CC1,·,·,·,·,-12%
CCCS(=O)(=O)N1CCC(n2c(C)nc3cccnc32)CC1,3%,·,4%,0%,1%
COc1ccc(CN2CCNC(=O)C2CC(=O)N2CCCCO2)cc1OC (centres undefined),-12%,-30*,5%,6%,-12%
CN(C)C(=O)c1ccc2c(c1[N+](=O)[O-])C(=O)c1ccccc1C2=O,-9%,-43*,-4%,-6%,-7%
CC(C)N=c1scc(-c2cccs2)n1/N=C/c1ccc(O)c(O)c1O,16µM*,-17,?,20µM*[quencher],-21%
